This is an account of results in PubChem BioAssay (Tox21).

Unmarked numbers belong to inactive results. Records with an inconclusive call do not appear. Active and inactive are the calls of the source. Unless noted, calls follow the shape of the dose curve; as a rule, active = well fitted curve in the direction sought with a large enough effect in the repeat runs; inconclusive = weak or mixed curves; inactive = no such curve, though single readings can be large; an effect the other way counts as inactive or inconclusive.

Test [1] deals with Thyrotropin-releasing hormone receptor (Homo sapiens) (UniProt P34981). Kind of test: qHTS assay to identify small molecule agonists of the thyrotropin-releasing hormone receptor (TRHR) signaling pathway (AID 1346891; calls by dose curve;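 also: HEK293 cells expressing TRHR with calcium dye readout; series mostly up to about 58 µM; % is scaled to controls: 0 for no effect and ±100 for the full control effect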). Summed up: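 Compounds were tested as agonists at 15 concentrations, in triplicate, on TRHR-Hek293 cells; calcium-sensitive dye fluorescence was recorded for 3 min following addition.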
(Quantitative high-throughput screening tests each substance at several concentrations.)

Test [2] in a line: Caspase-3/7 induction in HepG2 cells by small molecules, qHTS assay (AID 1346978). Also: % is scaled to controls: 0 for no effect and ±100 for the full control effect; nearly all actives have a fitted effect of over 15% in size. The method, boiled down: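 Wild-type HepG2 cells (2,000/well) were settled 5 h at 37 C, 5% CO2, then exposed to compounds in DMSO for 17 h. Caspase-3/7 activity was read by luminescence 30 min after adding Caspase-Glo 3/7 reagent at room temperature.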
Test [3] in a line: Caspase-3/7 induction in CHO-K1 cells by small molecules, qHTS cell viability counter screen (AID 1346979). Also: nearly all actives have a fitted effect of over 35% in size. Also: potency is read from the fitted curve at half-maximal effect. The method, boiled down: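 Viability readout by fluorescence (CellTiter-Fluor) on wild-type CHO-K1 cells exposed for 16hr at 37C and 5% CO2 to compounds delivered in DMSO; reagent incubated 1hr before reading.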
Test [4] in a line: Caspase-3/7 induction in CHO-K1 cells by small molecules, qHTS assay (AID 1346980). Also: % is scaled to controls: 0 for no effect and ±100 for the full control effect; nearly all actives have a fitted effect of over 15% in size. The method, boiled down:
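Wild-type cells were seeded at 1,500 per well and settled 5 hr at 37 C, 5% CO2, then exposed to DMSO-dissolved compounds for 17 hr. Caspase-Glo 3/7 reagent was added, and luminescence was read after 30min at room temperature.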

Test [5] deals with Nuclear receptor subfamily 1 group I member 2 (Homo sapiens) (UniProt O75469). The experiment in a line: Human pregnane X receptor (PXR) small molecule agonists, qHTS assay (AID 1346982). Also: nearly all actives have a fitted effect of over 35% in size. Also: potency is read from the fitted curve at half-maximal effect. As to activation: % is scaled to controls: 0 for no effect and ±100 for the full control effect. Summed up: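 Compound-induced hPXR transactivation of a CYP3A4 luciferase reporter was scored in HepG2 PXR-Luc cells over 24 hr at 37 C, 5% CO2, by luminescence.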
Test [6] deals with Cytochrome P450 2D6 (Homo sapiens) (UniProt P10635). The experiment in a line: Cytochrome P450 Family 2 Subfamily D Member 6 (CYP2D6) small molecule antagonists: luciferase reporter qHTS assay (AID 1671196). Also: nearly all actives have a fitted effect of over 50% in size. Also: potency is read from the fitted curve at half-maximal effect. Summed up: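 Each well received CYP2D6 with its proluciferin substrate and chemical, sat 10 min, then got NADPH regeneration solution for 1 h at room temperature. Luminescence in RLU served as the activity measure.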
(Reporter assays use an easily measured gene product as a stand-in for the process of interest.)

The target of test [7] is Cytochrome P450 2C19 (Homo sapiens) (UniProt P33261). The experiment in a line: Cytochrome P450 Family 2 Subfamily C Member 19 (CYP2C19) small molecule antagonists: luciferase reporter qHTS assay (AID 1671197). Also: nearly all actives have a fitted effect of over 65% in size. Also: potency is read from the fitted curve at half-maximal effect. The method, boiled down: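 P450-Glo CYP2C19 system: enzyme-substrate mix with compound 10 min at room temperature, then NADPH regeneration solution, 1 h at 37C. Proluciferin-to-luciferin conversion detected by luminescence after 20 min with detection reagent; ketoconazole as positive control.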

For test [8], the target named is Cytochrome P450 2C9 (Homo sapiens) (UniProt P11712). The experiment in a line: Cytochrome P450 Family 2 Subfamily C Member 9 (CYP2C9) small molecule antagonists: luciferase reporter qHTS assay (AID 1671198). Also: nearly all actives have a fitted effect of over 50% in size. Also: potency is read from the fitted curve at half-maximal effect. The method, boiled down: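 CYP2C9 activity was measured with a P450-Glo proluciferin substrate. Enzyme–substrate mix was held with compound for 10 min at room temperature, then NADPH regeneration solution was added for 1 h at 37C. Luciferin product was read as luminescence.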

In test [9] the target is Cytochrome P450 1A2 (Homo sapiens) (UniProt P05177). The experiment in a line: Cytochrome P450 Family 1 Subfamily A Member 2 (CYP1A2) small molecule antagonists: luciferase reporter qHTS assay (AID 1671199). Also: nearly all actives have a fitted effect of over 50% in size. Also: potency is read from the fitted curve at half-maximal effect. Summed up: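 Enzymatic CYP1A2 assay, human, luminescent: 10 min compound–enzyme–substrate preincubation, 1 h NADPH-dependent turnover, 20 min detection step, room temperature throughout. Reduced light indicates lower CYP1A2 activity.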

In test [10] the target is Voltage-gated inwardly rectifying potassium channel KCNH2 (Homo sapiens) (UniProt Q12809). Kind of test: Human Ether-a-go-go-Related Gene (hERG) channel small molecule antagonists: fluorescence cell-based qHTS assay (AID 1671200). Also: nearly all actives have a fitted effect of over 50% in size. Also: potency is read from the fitted curve at half-maximal effect. The method, boiled down: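 Thallium served as the potassium surrogate; its influx into dye-loaded U2OS cells carrying the channel was measured by fluorescence over 2 min.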
(In general: The hERG channel carries a current that helps repolarise heart muscle cells.)

In test [11] the target is Cytochrome P450 3A4 (Homo sapiens) (UniProt P08684). Kind of test: Cytochrome P450 Family 3 Subfamily A Member 4 (CYP3A4) small molecule antagonists: luciferase reporter qHTS assay (AID 1671201). Also: nearly all actives have a fitted effect of over 50% in size. Also: potency is read from the fitted curve at half-maximal effect. The method, boiled down:
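Relative luminescence units after 20 min with luciferin detection reagent served as read-out. Beforehand, CYP3A4 turned over a proluciferin substrate for 1 h at room temperature with NADPH regeneration, following 10 min compound preincubation.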

A short description of test [12]: Caspase-3/7 induction in HepG2 cells by small molecules, qHTS cell viability counter screen (AID 1346981). Also: series mostly up to about 92 µM; % is scaled to controls: 0 for no effect and ±100 for the full control effect; nearly all actives have a fitted effect of over 30% in size. The method, boiled down: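 Viability determined by CellTiter-Fluor fluorescence in HepG2 wells also used for the luminescent Caspase-Glo 3/7 read. Compounds were present for 16 hr at 37 C, 5% CO2 before reagent addition.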
Test [13] can be described thus: Human pregnane X receptor (PXR) small molecule agonists, qHTS cell viability counter screen (AID 1346977). Summed up: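 Viability counter screen: CellTiter-Fluor signal in PXR-Luc HepG2 cells, 24hr compound exposure, 37C, 5% CO2.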
Test [14] has as its target Nuclear receptor subfamily 1 group I member 2 (Rattus norvegicus) (UniProt Q9R1A7). Kind of test: Rat pregnane X receptor (rPXR) activation by small molecules, qHTS assay (AID 1346983). Also: % is scaled to controls: 0 for no effect and ±100 for the full control effect; nearly all actives have a fitted effect of over 20% in size. The note with it: rPXR luciferase reporter cells, One-Glo luminescence, 24 h; max activation: hits give high values. Summed up: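 Cell-based rPXR luciferase reporter assay, 2,000 cells per well, rested 5hr at 37 C before compound addition in DMSO, then 24 hr at 37 C. One-Glo reagent was added and luminescence read after 30 min at room temperature.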

The target of test [15] is Nuclear receptor subfamily 1 group I member 2 (Homo sapiens) (UniProt O75469). The experiment in a line: CYP3A4 induction through human pregnane X receptor (PXR) by small molecules, qHTS assay (AID 1346984). Also: potency is read from the fitted curve at half-maximal effect; nearly all actives have a fitted effect of over 40% in size. Summed up:
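Readings come from a luciferase reporter: DPX-2 cells, which are HepG2 cotransfected with PXR and a CYP3A4-promoter construct, were exposed to test compounds for 24 h at 37C before One-Glo detection.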

For test [16] the target is unchanged. The experiment in a line: Human pregnane X receptor (PXR) activation by small molecules, qHTS assay (AID 1346985). Also: potency is read from the fitted curve at half-maximal effect; nearly all actives have a fitted effect of over 40% in size. Summed up: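 DPX-2 cells (HepG2 co-transfected with a PXR response element and a CYP3A4-promoter luciferase construct) were seeded at 2,000 per well, rested 5 hr at 37C, then exposed to DMSO-dissolved compounds for 24 hr. Activation was read as luciferase luminescence.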

Cytochrome P450 2C19 (Homo sapiens), sequence (P33261 whole entry, looked up): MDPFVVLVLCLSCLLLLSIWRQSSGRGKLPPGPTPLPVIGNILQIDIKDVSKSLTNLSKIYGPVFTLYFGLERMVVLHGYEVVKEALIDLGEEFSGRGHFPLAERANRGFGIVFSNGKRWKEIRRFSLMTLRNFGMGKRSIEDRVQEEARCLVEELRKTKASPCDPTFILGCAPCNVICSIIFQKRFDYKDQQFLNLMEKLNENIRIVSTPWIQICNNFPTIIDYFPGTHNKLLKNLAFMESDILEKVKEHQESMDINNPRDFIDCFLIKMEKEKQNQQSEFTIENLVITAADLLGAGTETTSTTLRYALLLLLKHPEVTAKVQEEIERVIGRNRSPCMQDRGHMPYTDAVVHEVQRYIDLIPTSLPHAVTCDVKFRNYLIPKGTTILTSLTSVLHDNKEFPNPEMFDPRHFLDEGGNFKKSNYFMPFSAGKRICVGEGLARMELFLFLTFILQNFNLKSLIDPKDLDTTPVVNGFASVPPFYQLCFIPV
Nuclear receptor subfamily 1 group I member 2 (Homo sapiens), sequence (O75469 whole entry, looked up): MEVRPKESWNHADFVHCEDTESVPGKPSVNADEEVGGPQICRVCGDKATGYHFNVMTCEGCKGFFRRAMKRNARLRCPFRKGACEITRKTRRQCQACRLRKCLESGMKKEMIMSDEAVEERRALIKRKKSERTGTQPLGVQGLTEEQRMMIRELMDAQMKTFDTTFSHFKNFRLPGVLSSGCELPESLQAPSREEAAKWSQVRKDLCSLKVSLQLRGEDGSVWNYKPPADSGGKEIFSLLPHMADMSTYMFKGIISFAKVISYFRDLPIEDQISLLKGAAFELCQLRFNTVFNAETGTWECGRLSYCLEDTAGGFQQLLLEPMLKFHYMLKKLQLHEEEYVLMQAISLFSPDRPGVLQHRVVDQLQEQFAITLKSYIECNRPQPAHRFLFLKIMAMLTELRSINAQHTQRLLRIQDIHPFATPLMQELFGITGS
Cytochrome P450 2D6 (Homo sapiens), sequence (P10635 whole entry, looked up): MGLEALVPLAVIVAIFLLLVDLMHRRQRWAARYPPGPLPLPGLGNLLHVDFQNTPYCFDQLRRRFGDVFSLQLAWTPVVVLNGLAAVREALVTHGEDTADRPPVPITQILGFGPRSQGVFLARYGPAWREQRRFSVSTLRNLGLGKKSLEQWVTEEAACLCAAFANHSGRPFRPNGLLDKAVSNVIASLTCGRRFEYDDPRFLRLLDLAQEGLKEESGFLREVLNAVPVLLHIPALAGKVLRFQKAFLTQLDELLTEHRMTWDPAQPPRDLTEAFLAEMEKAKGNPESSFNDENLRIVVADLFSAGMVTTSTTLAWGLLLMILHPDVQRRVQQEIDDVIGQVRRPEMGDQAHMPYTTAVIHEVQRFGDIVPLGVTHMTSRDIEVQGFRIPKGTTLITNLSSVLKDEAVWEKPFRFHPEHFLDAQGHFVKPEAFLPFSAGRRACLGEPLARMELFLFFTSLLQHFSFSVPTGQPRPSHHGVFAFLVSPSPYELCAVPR
Cytochrome P450 3A4 (Homo sapiens), sequence (P08684 whole entry, looked up): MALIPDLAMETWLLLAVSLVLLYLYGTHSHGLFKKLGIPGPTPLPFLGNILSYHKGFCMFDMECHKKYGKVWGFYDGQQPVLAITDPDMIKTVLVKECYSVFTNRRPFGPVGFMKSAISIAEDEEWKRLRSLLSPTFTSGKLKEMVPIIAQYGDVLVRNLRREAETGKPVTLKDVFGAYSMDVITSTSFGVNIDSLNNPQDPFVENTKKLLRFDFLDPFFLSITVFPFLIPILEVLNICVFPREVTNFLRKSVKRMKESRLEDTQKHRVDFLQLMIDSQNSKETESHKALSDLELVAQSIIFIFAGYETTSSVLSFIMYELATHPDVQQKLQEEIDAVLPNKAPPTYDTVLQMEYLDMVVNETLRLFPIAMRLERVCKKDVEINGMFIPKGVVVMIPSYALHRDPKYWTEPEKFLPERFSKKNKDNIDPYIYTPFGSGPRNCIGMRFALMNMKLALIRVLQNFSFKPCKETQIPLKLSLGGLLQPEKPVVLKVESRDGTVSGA
Cytochrome P450 2C9 (Homo sapiens), sequence (P11712 whole entry, looked up): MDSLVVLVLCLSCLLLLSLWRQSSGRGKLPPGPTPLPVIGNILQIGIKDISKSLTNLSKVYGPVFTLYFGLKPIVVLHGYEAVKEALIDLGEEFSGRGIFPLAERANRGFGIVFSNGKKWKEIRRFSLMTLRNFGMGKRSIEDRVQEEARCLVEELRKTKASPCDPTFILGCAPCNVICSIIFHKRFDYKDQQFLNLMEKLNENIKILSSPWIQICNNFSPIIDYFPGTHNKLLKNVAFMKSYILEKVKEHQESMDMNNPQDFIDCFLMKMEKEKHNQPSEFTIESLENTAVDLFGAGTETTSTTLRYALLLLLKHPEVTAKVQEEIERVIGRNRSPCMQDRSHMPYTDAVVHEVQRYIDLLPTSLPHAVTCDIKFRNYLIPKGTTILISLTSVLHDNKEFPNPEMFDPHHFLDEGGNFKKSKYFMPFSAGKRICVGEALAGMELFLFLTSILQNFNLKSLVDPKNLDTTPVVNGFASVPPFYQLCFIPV
Voltage-gated inwardly rectifying potassium channel KCNH2 (Homo sapiens), sequence (Q12809 whole entry, looked up): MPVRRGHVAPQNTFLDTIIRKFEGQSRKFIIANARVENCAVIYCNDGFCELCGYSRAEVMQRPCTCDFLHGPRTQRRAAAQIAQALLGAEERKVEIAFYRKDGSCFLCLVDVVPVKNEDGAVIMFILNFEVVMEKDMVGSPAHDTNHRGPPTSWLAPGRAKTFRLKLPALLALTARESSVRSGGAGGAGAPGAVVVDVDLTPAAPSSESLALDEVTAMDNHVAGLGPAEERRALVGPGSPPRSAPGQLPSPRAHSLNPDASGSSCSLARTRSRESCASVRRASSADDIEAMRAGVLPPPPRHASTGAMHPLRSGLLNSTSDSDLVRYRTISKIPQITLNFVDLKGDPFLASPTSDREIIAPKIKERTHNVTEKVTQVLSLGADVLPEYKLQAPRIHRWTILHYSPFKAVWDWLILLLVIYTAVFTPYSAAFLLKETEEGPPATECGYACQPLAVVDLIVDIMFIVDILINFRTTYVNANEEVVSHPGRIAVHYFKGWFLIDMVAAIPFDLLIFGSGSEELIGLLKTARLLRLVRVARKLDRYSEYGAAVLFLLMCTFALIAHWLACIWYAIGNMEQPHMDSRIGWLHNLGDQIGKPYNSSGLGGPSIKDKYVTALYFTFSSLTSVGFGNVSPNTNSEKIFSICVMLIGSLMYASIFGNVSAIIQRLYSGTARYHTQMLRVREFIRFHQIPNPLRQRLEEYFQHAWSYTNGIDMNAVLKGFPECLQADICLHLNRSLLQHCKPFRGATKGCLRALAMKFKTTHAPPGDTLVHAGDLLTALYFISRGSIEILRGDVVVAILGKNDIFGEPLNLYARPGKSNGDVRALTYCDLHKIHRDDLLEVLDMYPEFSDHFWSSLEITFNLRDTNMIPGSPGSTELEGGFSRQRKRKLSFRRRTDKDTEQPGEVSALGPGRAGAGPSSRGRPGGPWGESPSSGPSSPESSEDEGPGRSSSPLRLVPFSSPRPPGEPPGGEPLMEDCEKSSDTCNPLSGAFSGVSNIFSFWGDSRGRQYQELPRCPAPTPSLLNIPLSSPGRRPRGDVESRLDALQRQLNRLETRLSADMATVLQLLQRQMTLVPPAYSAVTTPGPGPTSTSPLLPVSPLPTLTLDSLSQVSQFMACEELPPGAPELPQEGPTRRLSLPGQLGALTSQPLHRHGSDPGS
Thyrotropin-releasing hormone receptor (Homo sapiens), sequence (P34981 whole entry, looked up): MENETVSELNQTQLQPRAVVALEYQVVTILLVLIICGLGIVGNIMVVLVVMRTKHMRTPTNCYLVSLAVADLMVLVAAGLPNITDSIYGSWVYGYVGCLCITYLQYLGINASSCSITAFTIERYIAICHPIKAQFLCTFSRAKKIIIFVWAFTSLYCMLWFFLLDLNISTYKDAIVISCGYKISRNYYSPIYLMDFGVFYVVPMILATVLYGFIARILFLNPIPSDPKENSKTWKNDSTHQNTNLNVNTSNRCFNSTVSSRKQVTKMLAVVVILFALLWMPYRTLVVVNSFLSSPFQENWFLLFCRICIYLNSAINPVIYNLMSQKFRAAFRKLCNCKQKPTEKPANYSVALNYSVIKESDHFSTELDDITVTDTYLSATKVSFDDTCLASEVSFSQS
Cytochrome P450 1A2 (Homo sapiens), sequence (P05177 whole entry, looked up): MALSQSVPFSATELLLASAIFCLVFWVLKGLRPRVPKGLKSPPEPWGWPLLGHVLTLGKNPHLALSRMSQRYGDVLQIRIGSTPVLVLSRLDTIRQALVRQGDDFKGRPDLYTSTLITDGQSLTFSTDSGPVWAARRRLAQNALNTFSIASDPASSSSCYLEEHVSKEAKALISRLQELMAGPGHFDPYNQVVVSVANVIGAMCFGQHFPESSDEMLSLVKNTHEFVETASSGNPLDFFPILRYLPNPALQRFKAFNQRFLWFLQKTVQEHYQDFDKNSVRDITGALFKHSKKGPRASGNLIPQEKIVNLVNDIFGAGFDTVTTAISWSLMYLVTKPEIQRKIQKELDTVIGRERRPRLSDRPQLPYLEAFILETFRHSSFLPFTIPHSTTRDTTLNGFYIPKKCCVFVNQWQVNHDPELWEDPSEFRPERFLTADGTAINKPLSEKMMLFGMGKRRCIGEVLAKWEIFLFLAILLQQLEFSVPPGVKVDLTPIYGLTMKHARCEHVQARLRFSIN
Nuclear receptor subfamily 1 group I member 2 (Rattus norvegicus), sequence (Q9R1A7 whole entry, looked up): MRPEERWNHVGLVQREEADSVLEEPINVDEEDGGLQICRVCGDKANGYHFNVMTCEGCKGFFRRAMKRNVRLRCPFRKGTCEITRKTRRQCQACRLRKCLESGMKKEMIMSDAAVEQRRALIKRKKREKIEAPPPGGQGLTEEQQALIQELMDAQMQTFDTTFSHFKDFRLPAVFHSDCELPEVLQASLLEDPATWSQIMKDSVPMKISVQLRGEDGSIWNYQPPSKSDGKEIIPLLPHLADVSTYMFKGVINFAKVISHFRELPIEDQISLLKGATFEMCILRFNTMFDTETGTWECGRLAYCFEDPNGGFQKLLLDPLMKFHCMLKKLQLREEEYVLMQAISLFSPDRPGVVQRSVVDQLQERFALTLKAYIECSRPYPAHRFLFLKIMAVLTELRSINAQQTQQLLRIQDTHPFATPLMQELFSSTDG

Consider `O=c1[nH]c2ccc(S(=O)CCN3CCC(Cc4ccc(F)cc4)CC3)cc2o1` (stereo not given), for which the Potency entry in [1], in [2], in [5], in test [8] and in [9] was “inactive” each time. Further, the Potency in [3] is 54.5 µM (active); in test [6] it was 35.6 µM (active); in [7], 56.4 µM (active); in [10], 4.36 µM (active). Besides, the compound was classed as inactive in test [4].

In the case of `O=C(C(=O)c1ccccc1)c1ccccc1`, the Potency entry in test [1], in [2], in test [3], in test [5], in test [8] and in test [10] was “inactive” throughout. Besides, the Potency entry in test [11] is “inactive”. In [4], the call was inactive. Also, the values for the Potency in test [6] and in [7] were 31.6 µM (active) and 8.9 µM (active), respectively.

Consider `N#C/C(=C1/SC[C@@H](c2ccc(Cl)cc2Cl)S1)n1ccnc1`, for which the Potency result in test [1], in [2], in test [12] and in [5] was “inactive” each time. Besides, in [4], the result was inactive. The Potency in test [6] was 0.219 µM (active); in test [7], 0.389 µM (active); in test [9] it was 0.288 µM (active); in [10], 3.01 µM (active).

As for `CC1CC(=O)NN=C1c1ccc(NCC(C)(C)NCC(O)COc2cc(Cl)ccc2C#N)cc1` (stereo not given), the Potency entry in test [1], in test [2], in test [3], in test [12] and in [9] was “inactive” each time. In addition, in test [4], the compound was classed as inactive. Moreover, the Potency in [5] was 26.6 µM (active); in test [6], 5.49 µM (active); in test [7], 13.8 µM (active); in test [8], 12.3 µM (active).

Regarding `CC1(C)C(=O)N(Br)C(=O)N1Cl`, the Potency result in test [1], in test [2], in test [3], in test [12], in [5] and in test [6] was “inactive” throughout. Moreover, the Potency result in [10] was “inactive”. In [4], the compound was classed as inactive. Also, in test [7], the Potency is 71 µM (active).

On to `Nc1ccc(C(=O)OCCCOC(=O)c2ccc(N)cc2)cc1`, for which the Potency entry in test [1], in test [13], in test [2] and in [12] was “inactive” throughout. Moreover, the Potency in [5] is 54.5 µM (active); in test [6] it was 39.9 µM (active); in test [7], 17.8 µM (active); in test [8], 7.1 µM (active); in test [9] it was 7.1 µM (active); in [11] it was 2.24 µM (active).

For the compound `O=C(CCCN1CCC(O)(c2ccc(Br)cc2)CC1)c1ccc(F)cc1`, the Potency result in test [1], in test [13], in [3], in [9] and in test [11] was “inactive” in each case. In test [4], the call was inactive. Moreover, in test [14], the max activation was -1.43%. The Potency in test [15] was 11.2 µM (active); in test [16] it was 11.2 µM (active); in test [6], 2.45 µM (active); in [10], 0.239 µM (active).

With `CCCOc1ccc(S(=O)(=O)N2CCN(CC)CC2)cc1-c1nc2c(CC)n(Cc3ccccn3)nc2c(=O)[nH]1`, the Potency result in test [1], in [2], in test [3], in [6] and in test [9] was “inactive” each time. For the same compound, the compound was classed as inactive in test [4]. The Potency in [5] is 10.9 µM (active); in test [7] it was 71 µM (active); in [10], 21.9 µM (active); in test [11], 0.399 µM (active).

For the compound `CCOC(=O)CC(=O)C(=O)OCC`, the Potency entry in test [1], in [2], in [3] and in [12] was “inactive” throughout. For the same compound, the compound was classed as inactive in [4]. In addition, the Potency is 35.6 µM (active) in test [7]; 39.9 µM (active) in test [8]; 31.7 µM (active) in test [9]; 49 µM (active) in test [10]; 71 µM (active) in [11].

Turning to `Cc1nc2ccccn2c(=O)c1CCN1CCC(C(=O)c2ccc(F)cc2)CC1`, the Potency result in test [1], in test [2], in [3], in test [12], in test [5] and in test [7] was “inactive” in each case. Besides, the Potency result in [8], in test [9] and in test [11] was “inactive” in each case. Besides, the compound was called inactive in test [4]. Besides, the Potency in [10] was 9.52 µM (active).
